This passage reports survival results from PubChem BioAssay AID463173 (ICCB-Longwood Screening Facility, Harvard Medical School, 2010).

About 1,700 (3.3%) of roughly 52,000 compounds were called active. Shown is part of a subset that was picked to be rich in actives. A number with no mark means an inactive call. Rule as the data show it: active = survival mostly below about 52% (no sharp cut-off); inactive = mostly above about 56%.

The subject of the assay is Wild type. Put plainly: growth inhibition of S. aureus wild type versus tarO mutant, primary screen, teichoic acid synthesis inhibitors, RN4220, OD600 (AID 463173). The following applies: S. aureus RN4220 wild type/DeltatarO growth, OD600, 18 h, active compounds read low, screened at 18.75 µg/mL (by protocol).
As to `CCCCn1c(NCc2ccc(OC)cc2O)nc2ccccc21`, the survival is 88%.
The value for `Cc1[nH]c2ccccc2c1C1(O)C(=O)N(Cc2ccccc2)c2ccc(Br)cc21` (stereo unspecified) was 14% (active); that for `COc1ccc(-c2csc3ncnc(Nc4cccc(F)c4)c23)cc1` was -3% (active); that for `O=C(NCCCN1CCN(c2ccc(F)cc2)CC1)c1cnn(-c2ccc(F)cc2)c1-n1cccc1` was 82%.
As for `CCOc1ccccc1N(C)C(=O)Cn1cnc2onc(-c3ccc(F)cc3)c2c1=O`, the survival is 90%.
The value for `CC1(c2ccccc2)CC(C)(C)N(C(=O)c2ccccc2Cl)c2ccccc21` (stereo unspecified) was -2% (active); that for `O=C(CSC1=Nc2ccccc2N=C(c2ccc(F)cc2)C1)Nc1ccc(Cl)cc1` was 92%.
Next, `O=c1[nH]cc(COCC(F)(F)C(F)F)c(=O)[nH]1`: 111%.
Next, `Cc1ccccc1Cn1cc(CCC(=O)NC(C)c2ccccc2)c2ccccc21` (stereo unspecified): 84%.
`COc1ccc(-c2nc(C)c(CCNC(=O)c3cccs3)s2)cc1OC`: the survival is 69%.
The value for `CCOc1cccc2cc(-c3nc4sc5c(c4c(=O)[nH]3)CCC(C)C5)c(=O)oc12` (stereo unspecified) was 119%.
Next, `CCc1ccc(Nc2ncnc3sc4c(c23)CCCC4)cc1`: 68%.
Next, `Cc1ccc(C(=O)NCCc2csc(-c3cccc(F)c3)n2)cc1C`: 78%; `CCN(CC)c1ccc(NC(=O)c2sc3ccccc3c2Cl)cc1`: 15% (active).
Regarding `COc1ccc(CNC(=O)c2ccc(-c3nc(CSc4ccc(C)cc4)c(C)o3)cc2)cc1OC`, the survival is -3% (active).
Next, `NC(=S)N/N=C/c1ccc(Sc2cccc3cccnc23)o1`: 115%; `CC(NC(=O)CN1C(=O)c2cccnc2Oc2ccc(Cl)cc21)c1ccccc1` (stereo unspecified): 74%.
The value for `Cc1ccc(C)c(N2CCN(c3nc4ccc(C)cc4nc3-n3nc(C)cc3C)CC2)c1` was 86%; that for `CCn1c(C(=O)NCc2cccc(Br)c2)cc2oc3ccccc3c21` was 7% (active).
Next, `CN(C)C(=O)Cn1c2[n+](c3ccccc31)CC(O)CS2` (stereo unspecified): 103%; `CC(Oc1ccc(F)cc1)C(=O)N1CCC(c2nc3ccccc3s2)CC1` (stereo unspecified): 80%.
As to `Cc1ccc(-n2cc(-c3ccccc3)c3c(N4CCCCC4)ncnc32)cc1`, the survival was 80%.
Take `Cc1ccc(NC(=O)Cn2nc(C)n3cccc3c2=O)c(C)c1`: the survival is 95%.
The value for `CCN1CCc2c(sc(NC(=O)CSc3ccccc3)c2-c2nc3ccccc3s2)C1` was -6% (active); that for `COc1ccc(OC)c(NC(=O)c2cc(=O)c3c(C)cc(C)cc3o2)c1` was 87%; that for `COc1ccc(CCn2c(=O)[nH]c3cc(C(=O)N4CCN(c5ccccc5)CC4)ccc3c2=O)cc1OC` was 102%.
Next, `COc1ccc(OC(=O)c2cc(-c3ccc4c(c3)OCCO4)on2)cc1`: 109%.
Next, `CCCNC(=O)c1ccc2c(c1)sc1nc(-c3ccc(C)cc3)cn12`: 103%; `Cc1c(-c2nsc(NC(=O)c3ccccc3)n2)nnn1-c1ccc(C(F)(F)F)c(Cl)c1`: 80%.
As to `CC1=C(c2ccc(C(C)C)cc2)S(=O)(=O)N=C1N1CCC(C(=O)NCc2ccco2)CC1`, the survival was 63%.
Next, `CC(C)c1ccc(-c2nc(C(N)=O)c3c(n2)n(-c2ccc4c(c2)OCO4)c(=O)n3C)cc1`: 60%; `CCOc1ccc(-c2ncccc2O)cc1`: 106%; `CCOc1ccc(-n2c(-c3ccc(OC)cc3)cc3c2CC(C)(C)CC3=O)cc1`: 41%.
Next, `N#Cc1c(NC(=O)CN2CCCCC2)sc2c1CCC2`: 109%; `CCCCOc1ccc(Cn2c(=O)sc3ccccc32)cc1OC`: -5% (active).
As for `O=S(=O)(c1cccc2nsnc12)N(CCOc1ccccc1)C1CCCCC1`, the survival was 99%.
Next, `COc1ccc(N(C)C(=O)c2cc3c(s2)-c2c(C)cccc2OC3)c(OC)c1`: 12% (active); `CCN(CC)C(=O)c1sc(NC(=O)C2c3ccccc3Oc3ccccc32)c(C(=O)OC(C)C)c1C`: 8% (active).
Next, `CCCC(=O)Nc1cccc(-c2cn3c(C)csc3n2)c1`: -6% (active); `COc1ccccc1C(=O)Nc1ccccc1OCc1cc(=O)n2ccccc2n1`: 92%.
Next, `Clc1ccc2nc(-c3ccc(Br)o3)c(Nc3ccc4c(c3)OCCO4)n2c1`: 93%; `CCC(C(=O)OCc1cc(=O)n2nc(CCOC)sc2n1)c1ccccc1` (stereo unspecified): 136%; `COCc1nc2ccccc2n1Cc1cccc(C)c1`: 81%.
Take `CCOc1ccccc1CNC(=O)c1cnn(-c2ccc(C)cc2)c1-n1cccc1`: the survival is 10% (active).
The value for `Cc1cc(-c2nc3ncccc3o2)ccc1NC(=O)COc1cc(C)c(Cl)c(C)c1` was 80%; that for `Cc1ccc(C(c2sc3nc(-c4ccco4)nn3c2O)N2CCOCC2)cc1` (stereo unspecified) was 77%; that for `COc1ccc(C(C)C)cc1S(=O)(=O)N1CC(C)OC(C)C1` (stereo unspecified) was 109%.
Turning to `O=C(NCC(c1ccco1)S(=O)(=O)c1cccs1)c1ccccc1F` (stereo unspecified), the survival was 80%.
Next, `CC(C)(C)NC(=O)c1ccc2nc(CCc3ccccc3)oc2c1`: 65%; `Cc1ccc(OCCCC(=O)Nc2sc3c(c2C(N)=O)CCCC3)cc1`: 57%.
Next, `O=C(Cn1c(=O)sc2ccccc21)Nc1ccc(O)cc1`: 103%; `Cc1coc2c(C)c3oc(=O)c(CC(=O)NCCc4ccc(Cl)cc4)c(C)c3cc12`: 99%; `Cc1ccc(CNC(=O)CSc2nc3n[nH]c(C)c3c(=N)n2-c2cccc(C)c2)cc1`: 133%.
Next, `Cc1ccc(-n2c(SCC(=O)Nc3cccc(Cl)c3)nc3n[nH]c(C)c3c2=N)cc1`: 85%; `Cc1cccc(Cn2c(-c3ccccc3)nc3ccccc32)c1`: 26% (active).
Take `Cc1ccc(COC(=O)c2[nH]c3c(c2C)C(=O)CC(c2ccc(Cl)cc2)C3)cc1` (stereo unspecified): the survival was 84%.
`CC(=O)N1CCCC1c1nc2ccccc2n1Cc1cccc(C)c1` (stereo unspecified): the survival is 85%.
The value for `CCOC(=O)C1=C(C)NC(=O)NC1c1c(O)ccc2ccccc12` (stereo unspecified) was 111%.
On to `O=C(CCn1cnc2ccccc2c1=O)NCc1ccccc1Cl`, for which the survival was 98%.
The value for `CCCN(CCC)CCNC(=O)Cn1cc2c(n1)-c1c(oc(C(=O)N3CCCC3)c1C)CC2` was 106%; that for `Cc1c(Cl)cccc1NC(=O)c1ccc2c(c1)nnn2C1CCCC1` was 120%; that for `COc1ccc(-c2noc(CN(C(=O)C(C)Oc3ccc(C)cc3)C(C)C)n2)cc1` (stereo unspecified) was 77%.
The value for `Cc1cc(C)cc(NC(=O)NCC2CCN(Cc3cc(C)ccc3C)CC2)c1` was 83%.
The value for `Cc1ccc(C(C)C)c(OCCCn2c(=O)oc3ccc(C)cc32)c1` was -10% (active); that for `C=CCNC(=O)Nc1c[nH]c2ccccc2c1=O` was 111%.
Regarding `CCCCCOc1ccccc1Cn1c(=O)oc2ccc(C)cc21`, the survival was 15% (active).
For `CCn1c(Cc2ccccc2)nnc1SCC(=O)N1CCCCC1C` (stereo unspecified), the survival was 116%.
Next, `COc1cccc2cc(-c3nc4ccc(C)cc4[nH]3)c(=O)oc12`: 73%; `Cc1oc2ccc(O)c(CN(C)Cc3ccccc3)c2c1C(=O)Nc1ccccc1`: 105%.
Take `CN(Cc1ccco1)C(=O)c1ccc2c(c1)N(Cc1ccccc1F)C(=O)c1ccccc1S2`: the survival was 115%.
On to `Cc1nc(-c2cccc(F)c2)sc1CCNC(=O)C(=O)Nc1ccc2c(c1)OCCO2`, for which the survival is 68%.
Turning to `Cc1ccc(Cl)cc1N1CCN(C(=O)c2cc(S(=O)(=O)N3CCCC3)c[nH]2)CC1`, the survival was 77%.
The value for `NC(=O)c1c(NC(=O)c2noc3c2CCCC3)sc2c1CCCC2` was 73%; that for `COCc1c(Br)c(C)nc2sc3c(=O)n(-c4cccc(Br)c4)nnc3c12` was 87%.
The value for `COc1cc(Cl)c(NC(=O)CN2C(=O)c3cccnc3Sc3ccccc32)c(OC)c1` was 72%.
The value for `CCOc1ccccc1-c1nc(-c2ccc(-c3ccccc3)nc2OCC)no1` was -1% (active); that for `CCC(CC)C(=O)N1c2ccccc2C(C)(c2ccccc2)CC1(C)C` (stereo unspecified) was -2% (active).
For `COc1ccc(-c2nc3ccccc3n2Cc2ccc(Cl)cc2)cc1`, the survival was 4% (active).
Next, `Cc1cccc(NC(=O)N2CCC(CN3CCCCCC3)CC2)c1C`: 55%.
The value for `Cc1ccc(Nc2c(-c3cccc(Cl)c3)nc3cccc(C)n23)cc1` was 22%.
Turning to `N#Cc1ccc(S(=O)(=O)N2CCC(Oc3cccc(C(F)(F)F)c3)CC2)cc1`, the survival is 84%.
The value for `COc1ccc(C2C=C(c3ccccc3)Nc3nc(NS(=O)(=O)c4ccc(Cl)cc4)nn32)cc1` (stereo unspecified) was 0% (active).
Next, `CCOC(=O)c1c(NC(=O)c2cc3nc(-c4ccccc4)cc(C(F)(F)F)n3n2)sc2c1CCC(C)C2` (stereo unspecified): 65%.
`CN(C)CCN(Cc1ccccc1)S(=O)(=O)c1ccc2[nH]c(=O)ccc2c1`: the survival is 76%.
Next, `COc1ccc2c(c1)c1c(c(=O)n(-c3ccc(C)cc3)c(=O)n1CC(=O)Nc1cc(C)ccc1C)n2C`: 115%.
Next, `Cc1cccc(N2CCN(C(=O)c3noc4c3COc3ccc(C)cc3-4)CC2C)c1` (stereo unspecified): 80%.
